The panel holds about 83,000 compounds, 20% with a hit somewhere; the sample as a whole holds those more often.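 The test compound was applied at a single concentration to cells in 96-well plates for 48 hours, and percent growth was recorded.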 A number with no mark means an inactive call. Activity calls are given as the source filed them.
Each molecule was assayed on T-47D breast (assay: NCI-60 one-dose screen, 48 h (100 = growth as untreated, 0 = no growth, -100 = all killed)). Conditions: 10 µM unless noted.
Procedure: Growth inhibition of the T-47D human tumor cell line is measured as a screen for anti-cancer activity. Cells are grown in 96 well plates and exposed to the test compound for 48 hours. Compounds are tested at a single concentration, which is 10^-5 M for most compounds. The reported endpoint is percent growth (GI% or GIPRCNT), where numbers from 0 - 100% represent growth inhibition, and numbers from -100% - 0 represent cell death. For example, a value of 40 represents 60% growth inhibition. A value of 0 means no net growth occurred over the course of the experiment. A value of -40 indicates 40% of cells at the beginning of the experiment died by the end of the experiment. A value of -100 means all cells are dead at the end of the experiment.
NCI-60 Human Tumor Cell Lines Screen was performed using the standard one-dose NCI protocol, which is described in more detail at https://dtp.cancer.gov/discovery_development/nci-60/default.htm.
Compounds with GIPRCNT values below 10 were considered active. Activity score was based on GIPRCNT using the following formula: […]
Score is 0 for GIPRCNT values of 100 or above, 50 for GIPRCNT values of 0, and 100 for GIPRCNT values of -100.

Row | Structure (SMILES) | growth
1 | CCC(C)(CC)c1ccc(O)c(C)c1 | 101%
2 | CCN(CC)CCOC(=O)c1cccnc1 | 96.6%
3 | Oc1ccccc1\C=N/N=C/C=C/c1ccccc1 | 76.9%
4 | OCCN1CCCN(CCCN2c3ccccc3Sc3ccc(C(F)(F)F)cc32)CC1 | 60.7%
5 | Cc1ccc(C(=O)NN)cc1 | 109%
6 | Nc1ncn([C@@H]2O[C@H](CO)[C@@H](O)C2(F)F)c(=O)n1 | 76.2%
7 | COc1ccc(-c2nnc(SCC(=O)Nc3ccc(C(=O)/C=C/c4cc(OC)c(OC)c(OC)c4)cc3)n2-c2ccccc2)cc1OC | -43.3% [100 µM] (active)
8 | COc1ccc(C(O)(c2ccccc2)C(C(=O)O)c2ccccc2)cc1 (stereo not given) | 86%
9 | Clc1ccc(I)c2ccccc12 | 96.8%
10 | CCCCCCC(=O)C(C)C | 110%
11 | N#CCCCCCCCCCCC#N | 96.2%
12 | CC(Br)c1nc2ccccc2cc1C(N)=O (stereo not given) | 95.7%
13 | CC(O)c1cc[cH-]c1.[Fe+2].c1cc[cH-]c1 (stereo not given) | 101%
14 | CCOC(=O)C1=C(c2ccccc2)NC(=O)NC1CN1C(=O)c2ccccc2C1=O (stereo not given) | 99%
15 | COc1ccc(-c2nc(SCC(C)C)nc(Nc3ccc(C(=O)O)cc3)c2C#N)cc1 | 87.3%
16 | Nc1nc2c(c3cnccc13)C(c1cccc(Cl)c1)Cc1cnccc1-2 (stereo not given) | 47.9%
17 | CCC(C)(C)c1ccc(OCCCCCCN2CCN(c3ccc(C)c(Cl)c3)CC2)cc1 | 66.1%
18 | CC(C)C(=O)c1ccc(Cl)s1 | 90.4%
19 | O=C(CN1CCN(c2cccc(Cl)c2)CC1)N1CCN(c2nnc(-c3ccc(Cl)cc3)c(-c3ccc(Cl)cc3)n2)CC1 | 50.1%
20 | CC(=O)OC1CC2C3CCC4C[C@@H](NC(=O)C=C(C)C)CC[C@]4(C)C3CC[C@]2(C)[C@H]1C(C)N(C)C (stereo not given in full) | -22.3% (active)

Row | Structure (SMILES) | growth
21 | C=C[C@]1(C)C=C2C(=O)[C@@]3(O)OC[C@@]4(CCCC(C)(C)C43O)C2(O)C(O)C1 (stereo not given in full) | 20.9%
22 | COc1cc(CCNc2cnc3cc(N)cc(N)c3n2)cc(OC)c1 | 140%
23 | COc1cccc(NC(=O)NCCNc2nccc(-c3c(-c4ccc(F)cc4)nc4sccn34)n2)c1 | 71.8%
24 | O=C(Cc1ccccc1[N+](=O)[O-])c1ccc2c(c1)OCO2 | 94.4%
25 | COC(=O)C(C)[C@H]1CC[C@@H]2[C@]1(C)CC=C1[C@]23C=C[C@]2(C[C@@H](OC(C)=O)CC[C@]12C)C(C(=O)OC)C3C(=O)OC (stereo not given in full) | 78.2%
26 | COc1ccc2c(c1)/C(=C1/S/C(=N/c3nnc(C)s3)NC1=O)C(=O)N2Cc1ccc(Br)cc1 | 22%
27 | C[C@]12C=CC(=O)C=C1[C@@H](F)C[C@@H]1[C@@H]2[C@@H](O)C[C@@]2(C)[C@H]1CC[C@]2(O)C(=O)CO | 99.4%
28 | COc1ccc(/C=C/C(=O)/C=C/c2cc3ccccc3[nH]c2=O)cc1 | 57.1%
29 | COc1ccc(Cn2cc3c(c2)-c2oncc2CC3)cc1OC | 47.5%
30 | CC(C)(C)C(=O)CCCCCCCC/C=C/CCCC(O)c1ccco1 (stereo not given) | 104%
31 | CC(O)CN(CCO)CCN(CCO)CC(C)O (stereo not given) | 100%
32 | CC(=O)Nc1nc(C)c(C(=O)NNS(=O)(=O)c2ccccc2)s1 | 114%
33 | NCCCOc1cc2ccccc2cc1C(=O)Nc1ccc(Cl)cc1OC(=O)c1cc2ccccc2cc1OCCCN | -55.9% (active)
34 | CCCCCCCCCCN1CC2CCCCC2C1 (stereo not given) | 56.7%
35 | C/C(=C\c1ccc2ccccc2c1)[N+](=O)[O-] | -52.8% (active)
36 | CCn1cnc(C[C@H](NC(=O)[C@@H](NC(=O)Nc2cc(C(F)(F)F)cc(C(F)(F)F)c2)C(C)(C)C)C(=O)OC)c1 | -58% [100 µM] (active)
37 | CCCCCCCCC/C(=N\NC(=O)c1ccncc1)c1ccc(O)c(O)c1O | 33.7%
38 | CN(CCC#N)c1ccc(/C=C(\C#N)c2cccc(C(F)(F)F)c2)cc1 | 56.7%
39 | CCCCN(CCCC)CCCNc1c2c(nc3ccc(Cl)cc13)CCCC2 | 95.7%
40 | CSCc1ncc(-c2ccc(C(F)(F)F)cc2)c(NC2CCCCCC2)n1 | 53.5% [25 µM]

Reference: PubChem BioAssay (NCI)
